Laboratory results taken from PubChem BioAssay (NCATS).
Several values for one entry are separate records, joined by “and”; a condition that tells them apart may be missing. Equal entries are not always repeated. Inconclusive results are not listed. Activity calls are given as the source filed them. Calls come from the whole dose curve; as a rule, active = well fitted curve in the direction sought with a large enough effect; inconclusive = small, poorly fitted or top-dose-only effect, or another doubt; inactive = no such curve, though single readings can be large; an effect the other way counts as inactive or inconclusive.

Legend:
[1] = Viability qHTS for spleen associated tyrosine kinase inhibitor (SYKi) drug resistant MV4-11 cells (AID 1963824); note: nearly all actives have a fitted effect of over 35% in size
Summary of the method: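 CellTiter-Glo luminescence, read 10 min after reagent addition, reports viability after a 72 hr compound exposure. Cells are an MV4-11 line made resistant to SYK inhibition, seeded at 500 per well onto compound-containing plates.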

[2] = Cellular viability qHTS for adrenocortical cancer (ACC) cell line NCI-H295R (AID 1963990); note: nearly all actives have a fitted effect of over 60% in size
Summary of the method: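 Compound titrations (up to 46 uM final) are applied to NCI-H295R cultures for 48 h at 37C. Viable cell number is estimated by CellTiter-Glo signal, normalised to DMSO and doxorubicin controls.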

[3] = Quantitative highthroughput screen to assess conditional lethalithy of NOMO1 cells grown in RPMI1640 with untreated serum (RPMI+s) (AID 1963876); note: nearly all actives have a fitted effect of over 35% in size
Summary of the method: (§1)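 Each medium arm—HPLM with 10% dialyzed FBS, or RPMI1640 with 5 mM glucose and 10% untreated or dialyzed FBS—was screened against an 11-point, 3-fold compound titration for 48 h at 37 °C, with CellTiter-Glo luminescence as endpoint.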

[4] = Quantitative highthroughput screen to assess conditional lethalithy of NOMO1 cells grown in RPMI1640 with dialyzed fetal bovine serum (RPMI+ds) (AID 1963877); note: nearly all actives have a fitted effect of over 30% in size; for Viability: series mostly up to about 46 µM
Summary of the method: as §1

[5] = Quantitative highthroughput screen to assess conditional lethalithy of NOMO1 cells grown in Human Plasma-Like Medium with dialyzed fetal bovine serum (HPLM+ds) (AID 1963878); note: nearly all actives have a fitted effect of over 35% in size
Summary of the method: as §1

[6] = Quantitative highthroughput screen to assess conditional lethalithy of P12 Ichikawa cells grown in Human Plasma-Like Medium with dialyzed fetal bovine serum (HPLM+ds) (AID 1963879); conditions: Potency: viability; note: nearly all actives have a fitted effect of over 35% in size; for Viability: series mostly up to about 46 µM
Summary of the method: as §1

[7] = Quantitative highthroughput screen to assess conditional lethalithy of P12 Ichikawa cells grown in RPMI1640 with dialyzed fetal bovine serum (RPMI+ds) (AID 1963880); conditions: Potency: P12-Ichikawa viability; note: nearly all actives have a fitted effect of over 35% in size
Summary of the method: as §1

[8] = Quantitative highthroughput screen to assess conditional lethalithy of P12 Ichikawa cells grown in RPMI1640 with untreated serum (RPMI+s) (AID 1963881); conditions: Potency: viability; note: nearly all actives have a fitted effect of over 35% in size; for Viability: series mostly up to about 46 µM
Summary of the method: as §1

[9] = Quantitative highthroughput screen to assess conditional lethalithy of SEM cells grown in Human Plasma-Like Medium with dialyzed fetal bovine serum (HPLM+ds) (AID 1963882); note: nearly all actives have a fitted effect of over 35% in size; for Viability: series mostly up to about 46 µM
Summary of the method: as §1

[10] = Quantitative highthroughput screen to assess conditional lethalithy of SEM cells grown in RPMI1640 with unreated serum (RPMI+s) (AID 1963883); note: nearly all actives have a fitted effect of over 35% in size
Summary of the method: as §1

[11] = Quantitative highthroughput screen to assess conditional lethalithy of SEM cells grown in RPMI1640 with dialyzed fetal bovine serum (RPMI+ds) (AID 1963884); note: nearly all actives have a fitted effect of over 35% in size; for Viability: series mostly up to about 46 µM
Summary of the method: as §1

Measured: Potency
Potency is the fitted concentration of half-maximal effect.

CO/N=C(/C(=O)N[C@@H]1C(=O)N2C(C(=O)OCOC(=O)C(C)(C)C)=C(C)CS[C@H]12)c1csc(N)n1
inactive: [2]
active: [1] 23.7 µM

COc1ccc(/C=N/NC(=O)c2ccncc2)cc1OC
inactive: [1] | [2]

CC(C)(CNC(=O)c1cccc(-c2noc(C(F)(F)F)n2)c1)c1coc(-c2ccccc2)n1
inactive: [2]
active: [1] 14.8 µM

CC1(C)C(N(O)C(=O)Nc2ccc(Cl)cc2)N(c2ccc(Cl)cc2)C(=O)N1CC(=O)NN=CC=Cc1ccc([N+](=O)[O-])o1 (centres undefined)
inactive: [3]

CN[C@@H](C)C(=O)N[C@H](C(=O)N1CCC[C@H]1C(=O)Nc1snnc1-c1ccccc1)C1CCCCC1
inactive: [2]
active: [1] 0.132 µM

CCN(C)S(=O)(=O)Nc1ccc(F)c(C(=O)c2c[nH]c3ncc(-c4cnc(C5CC5)nc4)cc23)c1F
active: [1] 4.68 µM | [2] 28.2 µM

CC[C@]12CCCN3CCc4c(n(c5ccccc45)C(=O)C1)[C@@H]32
active: [1] 8.41 µM and 23.1 µM | [2] 5.8 µM

CCOC(=O)[C@H](CCc1ccccc1)N[C@@H](C)C(=O)N1Cc2ccccc2C[C@H]1C(=O)O
active: [1] 5.96 µM | [2] 16.4 µM

Cc1cc2cc(Oc3ccnc(Nc4cccc(CS(=O)(=O)NCCN(C)C)c4)n3)ccc2[nH]1
active: [1] 1.86 µM | [2] 25.1 µM

O=c1cc(-c2ccccc2)oc2ccccc12
inactive: [2]
active: [1] 21.5 µM

Cc1ccc(-c2ncc(Cl)cc2-c2ccc(S(C)(=O)=O)cc2)cn1
inactive: [1] | [2]

CN(Cc1ccccc1)C(=O)c1ccc(S(=O)(=O)Nc2ccccc2)cc1
active: [1] 14.8 µM
inactive: [2]

CC(=O)Nc1cc(Oc2ccc3c(nc(Nc4ccc(F)cc4F)n3C)c2C)ccn1
active: [1] 1.66 µM | [2] 2.24 µM

OCc1c[nH]c2ccccc12
active: [1] 24.3 µM | [2] 22.4 µM

CCC(=O)c1ccc2c(c1)N(CCCN(C)C)c1ccccc1S2
active: [1] 21.1 µM | [2] 14.6 µM

CCCCCCCCCCCCCCNCCO
active: [1] 16.8 µM | [2] 23.1 µM

CNc1ncc2cc(-c3cc(NC(=O)NCCC(C)(C)C)c(F)cc3C)c(C)nc2n1
active: [1] 0.164 µM | [2] 17.8 µM

CC(C)C(=O)c1c(C(C)C)nn2ccccc12
inactive: [1] | [2]

COc1ccc(-c2ccc3c(N4CCOC[C@@H]4C)nc(N4CCOC[C@@H]4C)nc3n2)cc1CO
active: [1] 0.148 µM | [2] 0.178 µM

Fc1ccc2[nH]ccc2c1-c1nc(N2CCOCC2)c2sc(CN3CCN(CC4CC4)CC3)cc2n1
active: [1] 5.9 µM | [2] 31.6 µM

O=C(NC[C@H](O)CN1CCc2ccccc2C1)c1ccnc(NC2CCC2)c1
active: [1] 6.61 µM
inactive: [2]

Cc1[nH]c(/C=C2\C(=O)Nc3ccc(F)cc32)c(C)c1C(=O)NCCN1CCCC1
active: [1] 73.1 nM and 32.3 nM | [2] 10.1 µM

CC(=O)Oc1ccc2c(c1)CC[C@@H]1[C@@H]2CC[C@]2(C)[C@@H](O)CC[C@@H]12
active: [1] 15 µM | [2] 18.4 µM

Cc1ccc2nc(N)[nH]c(=O)c2c1Sc1ccncc1
inactive: [2]
active: [1] 4.61 µM

CN1CCC[C@@H]1CCO[C@](C)(c1ccccc1)c1ccc(Cl)cc1
active: [1] 18.8 µM | [2] 20.6 µM

CC(C)OC(=O)CCCC=CC[C@@H]1[C@H](C=C[C@@H](O)COc2cccc(C(F)(F)F)c2)[C@H](O)C[C@@H]1O
active: [3] 33.2 µM

CC(C)(O)CC[C@@H](O)[C@](C)(O)[C@H]1CC[C@@]2(O)C3=CC(=O)[C@@H]4C[C@@H](O)[C@@H](O)C[C@]4(C)[C@@H]3CC[C@]12C
inactive: [3] | [4] | [5] | [6] | [7] | [8] | [9] | [10] | [11]

CC1CC2C3CCC4=CC(=O)C=C[C@]4(C)[C@@]3(F)[C@@H](O)C[C@]2(C)[C@@]1(O)C(=O)CO (some centres undefined)
inactive: [3] | [4] | [5]

CO[C@H]1C[C@@H]2CC[C@@H](C)[C@@](O)(O2)C(=O)C(=O)N2CCCC[C@@H]2C(=O)O[C@H]([C@H](C)C[C@@H]2CC[C@H](OP(C)(C)=O)[C@H](OC)C2)CC(=O)[C@H](C)C=C(C)[C@@H](O)[C@@H](OC)C(=O)[C@H](C)C[C@H](C)C=CC=CC=C1C
inactive: [3] | [4]

Cc1nc(NC(=O)N2CCC[C@@H]2C(N)=O)sc1-c1csc(C(C)(C)C)n1
active: [3] 2.35 µM | [4] 1.66 µM | [5] 1.48 µM | [6] 1.66 µM | [7] 2.35 µM | [8] 1.66 µM | [9] 1.05 µM | [10] 0.743 µM | [11] 1.05 µM

CCCCCOC(=O)Nc1nc(=O)n([C@@H]2O[C@H](C)[C@@H](O)C2O)cc1F (some centres undefined)
inactive: [3] | [4] | [5] | [6] | [7] | [8] | [9] | [10] | [11]

COc1cccc2c1C(=O)c1c(O)c3c(c(O)c1C2=O)C[C@@](O)(C(=O)CO)C[C@H]3O[C@H]1C[C@H](N)[C@H](O)[C@H](C)O1
active: [3] 2.96 µM | [4] 2.96 µM | [5] 2.35 µM | [6] 1.66 µM | [7] 2.09 µM | [8] 1.32 µM | [9] 0.469 µM | [10] 0.418 µM | [11] 0.372 µM

Nc1ncnc2c1ncn2[C@@H]1O[C@H](CO)C[C@@H]1O
inactive: [3] | [4] | [5] | [6] | [7] | [8]

C[C@H]1[C@H](NC(=O)C(=NOC(C)(C)C(=O)O)c2csc(N)n2)C(=O)N1S(=O)(=O)O
inactive: [3] | [4] | [5] | [6] | [7] | [8] | [9] | [10]

CCCCCCCc1ccc(CCc2cccc(O)c2C(=O)O)cc1
inactive: [3] | [4] | [5] | [6] | [7]

CCOC(=O)N1CCN([N+]([O-])=NOc2cc(ON=[N+]([O-])N3CCN(C(=O)OCC)CC3)c([N+](=O)[O-])cc2[N+](=O)[O-])CC1
inactive: [3] | [4] | [5] | [6] | [7] | [8] | [9] | [10]

CNC[C@@H](O)[C@@H](O)[C@H](O)[C@H](O)CO
inactive: [3] | [4] | [6] | [7] | [8]
active: [5] 0.526 µM

CN(C)CCc1c[nH]c2ccc(Cn3cncn3)cc12
active: [3] 1.05 µM | [4] 1.18 µM | [5] 0.833 µM | [6] 1.18 µM | [7] 0.935 µM | [8] 1.18 µM | [9] 0.372 µM | [10] 0.132 µM | [11] 0.264 µM

CCC(=O)OCC(=O)[C@@]1(OC(=O)CC)[C@@H](C)C[C@@H]2[C@H]3CCC4=CC(=O)C=C[C@]4(C)[C@@]3(F)[C@@H](O)C[C@@]21C
active: [3] 7.43 µM | [4] 5.9 µM | [5] 1.66 µM | [6] 5.9 µM | [7] 2.35 µM | [8] 4.69 µM

O=C(O)c1cccc(-c2noc(-c3ccccc3F)n2)c1
inactive: [3] | [4] | [5] | [6] | [7] | [8] | [9] | [10] | [11]

NC(N)=Nc1nc(CSCCC(N)=NS(N)(=O)=O)cs1
inactive: [3] | [4] | [5] | [6] | [7] | [8] | [9] | [10] | [11]

O=C(O)C1=CO[C@@H](O[C@@H]2O[C@H](CO)[C@H](O)[C@H](O)[C@H]2O)[C@@H]2C(CO)=CC[C@H]12
inactive: [3] | [4] | [5] | [6] | [7] | [8] | [9] | [10] | [11]

NC(=O)c1ncn([C@@H]2O[C@H](CO)[C@@H](O)[C@@H]2O)c1N
active: [9] 18.7 µM
inactive: [3] | [4] | [5] | [6] | [7] | [8]

CCCCCCCCCCCCCCCC(=O)OC[C@@H](NC(=O)C(Cl)Cl)[C@H](O)c1ccc([N+](=O)[O-])cc1
inactive: [3] | [4] | [5] | [6] | [7] | [8] | [9] | [10]

COc1cc(Nc2ncc(F)c(Nc3ccc4c(n3)NC(=O)C(C)(C)O4)n2)cc(OC)c1OC
active: [3] 5.9 µM | [4] 9.35 µM | [5] 4.69 µM | [6] 4.18 µM | [7] 5.26 µM | [8] 5.26 µM | [9] 1.66 µM | [10] 1.48 µM

C=C1CCC2[C@](C)(CO)C(O)CC[C@]2(C)C1CC=C1C(=O)OCC1O (some centres undefined)
inactive: [3] | [4] | [5] | [6] | [7] | [8] | [9] | [11]
active: [10] 0.034 µM

CCN(CC)CCNC(=O)c1c(C)[nH]c(C=C2C(=O)Nc3ccc(F)cc32)c1C
active: [3] 0.303 µM | [4] 0.303 µM | [5] 0.171 µM | [6] 0.27 µM | [7] 0.34 µM | [8] 0.481 µM

CCC=CC[C@H]1C(=O)CC[C@@H]1CC(=O)OC
inactive: [3] | [4] | [5] | [6] | [7]

CC=C(C(=CC)c1ccc(O)cc1)c1ccc(O)cc1
inactive: [3] | [4] | [5] | [6] | [7] | [8] | [9]

O=C(C=Cc1ccc(CN(CCO)CCc2c[nH]c3ccccc23)cc1)NO
active: [3] 0.59 µM | [4] 0.743 µM | [5] 0.59 µM | [6] 0.418 µM | [7] 0.418 µM | [8] 0.332 µM | [9] 0.264 µM | [10] 0.264 µM

O=C1NC(=O)C(=Cc2cccc(C(F)(F)F)c2)S1
inactive: [3] | [4] | [5] | [6] | [7]
